Data: PubChem BioAssay (Tox21)
Results filed as inconclusive are left out. A call without a number means that no potency is given here. Activity calls are given as the source filed them. Calls come from the whole dose curve; as a rule, active = well fitted cell-killing curve with a large enough effect in the repeat runs; inconclusive = weak or mixed curves, or effect the other way; inactive = flat fitted curve, though single readings scatter.

Test: qHTS assay to identify small molecule that activate the aryl hydrocarbon receptor (AhR) signaling pathway - cell viability counter screen (AID 743086);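 note: HepG2 liver cells carrying the AhR DRE luciferase reporter; nearly all actives have a fitted effect of over 45% in size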
Details: HepG2-AhR-luc viability, CellTiter-Fluor, 24 h; series mostly up to 70.3 µM
Text: U.S. Tox21 Program National Center for Advancing Translational Sciences [NCATS] NIH Chemical Genomics Center [NCGC] U.S. Environmental Protection Agency [EPA] National Institutes of Environmental Health Sciences [NIEHS] National Toxicology Program [NTP] U.S. Food and Drug Administration [FDA] Tox21 Assay overview: The Aryl hydrocarbon Receptor (AhR), a member of the family of basic helix-loop-helix transcription factors, is crucial to adaptive responses to environmental changes. AhR mediates cellular responses to environmental pollutants such as aromatic hydrocarbons through induction of phase I and II enzymes but also interacts with other nuclear receptor signaling pathways A cell based HepG2-AhR-luc assay (HG2L7.5c1 cell line, developed by Dr. Michael S. Denison, University of California at Davis) was used to assess the activation of AhR. HepG2 (human hepatocellular carcinoma) cells were stably transfected with an Ah receptor-responsive firefly luciferase reporter gene plasmid containing 20 dioxin responsive elements and luciferase reporter gene. Increased luciferase activity can be used to identify the compounds that induce AhR activation. The cytotoxicity of the compounds screened against the HepG2-AhR-luc cell line was tested in parallel by measuring the cell viability using CellTiter-Fluor assay in the same wells.
Tox21 Assay Protocol Summary: 4000 cells in 5 uL/well were dispensed into white wall/solid bottom 1536-well plates using a Multidrop Combi (Thermo Fisher Scientific Inc., Waltham, MA) dispenser. After the assay plates were incubated at 37C for 5 h, 23 nL of compound or DMSO vehicle was transferred to the assay plates by a pintool station (Kalypsys, San Diego, CA). The plates were incubated at 37C for 24 hr. For cell viability measurement, 1 ul/well of CellTiter-Fluor reagent (Promega, Madison, WI) was added into the assay plates using a Flying Reagent Dispenser (FRD) (Aurora Discovery, CA),and then the assay plates were incubated at 37C for 30 min. The fluorescence intensity in the plates was measured using a ViewLux plate reader (PerkinElmer, Shelton, CT), followed by the addition of 4 uL of ONE-Glo Luciferase Assay reagent (Promega) using an FRD (Aurora Discovery). After the assay plates were incubated at room temperature for 30 min, luminescence intensity was measured using a ViewLux plate reader (Perkin Elmer).

Compound | Potency
Cc1ccc(C)c(S(=O)(=O)O)c1 | inactive
CC(C)=CCC/C(C)=C/C=O | inactive
O=C1CCCCCCCCCCC1 | inactive
CCCN(CCC)C(=O)SCC | inactive
O=C(O)Cc1c[nH]c2ccccc12 | inactive
CO[Si](CCCNCCN)(OC)OC | inactive
Cc1cc(C)c(O)c(C)c1 | inactive
COCN(COC)c1nc(N(COC)COC)nc(N(COC)COC)n1 | inactive
CC(=O)OCc1ccc2c(c1)OCO2 | inactive
CC(CN1c2ccccc2Sc2ccccc21)N(C)C (stereo not given) | inactive
OC1CCCCC1 | inactive
CC(=O)OC/C=C(\C)CCC=C(C)C | inactive
CC1=CC(=O)CC(C)(C)C1 | inactive
CCCOCC(C)O (stereo not given) | inactive
Cc1ccc(C(C)C)cc1 | inactive
O=Cc1ccc(CO)o1 | inactive
Cc1ncc(CO)c(CO)c1O | inactive
Clc1cccc(Cl)c1NC1=NCCN1 | inactive
OC[C@H]1O[C@@H](Oc2ccc(O)cc2)[C@H](O)[C@@H](O)[C@@H]1O | inactive
COc1ccc2cc3[n+](cc2c1OC)CCc1cc2c(cc1-3)OCO2 | inactive

Compound | Potency
CCCCCCCCC(=O)O | inactive
Nc1cccc(C(F)(F)F)c1 | inactive
CCCCCCCCO | inactive
CCCCCCCCCCCCCC(=O)O | inactive
O=C(O)C1=NN(c2ccc(S(=O)(=O)O)cc2)C(=O)C1 | inactive
C[n+]1ccn(CCO)c1 | inactive
O=[N+]([O-])c1cc(C(F)(F)F)ccc1Cl | inactive
COc1c2ccoc2cc2oc(=O)ccc12 | inactive
CC(O)CNCC(C)O (stereo not given) | inactive
CCCCCC(C)=O | inactive
CCCCC(CC)COC(=O)c1ccc(C(=O)OCC(CC)CCCC)cc1 (stereo not given) | inactive
CN=C(NC#N)NCCSCc1nc[nH]c1C | inactive
CCCOC(=O)NCCCN(C)C | inactive
CCc1cccc(CC)c1N | inactive
NCCNCCNCCN | inactive
CCN(CC)CCNC(=O)c1ccc(N)cc1 | inactive
O=[N+]([O-])c1ccccc1C(F)(F)F | inactive
CC(C)c1ccc(C(C)C)cc1 | inactive
CS(=O)(=O)c1ccc(Cl)cc1 | inactive
O=C1OC(=O)c2c(Cl)c(Cl)c(Cl)c(Cl)c21 | inactive
